Source: PubChem BioAssay AID463187 (University of Pittsburgh Molecular Library Screening Center, 2010)
Screen size: about 220,000 compounds; about 1,500 (0.68%) were called active. This excerpt belongs to a sample that is enriched for actives. A number with no mark means an inactive call.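 Rule for the calls: active = Hck-Nef kinase inhibition above about 50% (limit read from the data); inactive = inhibition below that limit.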

target: Tyrosine-protein kinase HCK (Homo sapiens) (UniProt P08631); test: inhibitors of Nef-activated human Hck kinase, primary screen, biochemical, Z-Lyte FRET, 384-well, Hck-YEEI (AID 463187); conditions: Recombinant Hck-YEEI plus Nef, Z-Lyte FRET kinase assay; at 20 µM; hits give high values;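 note: 0% = DMSO with Hck plus Nef and 100% = Hck alone without Nef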
Sequence (P08631 whole entry, looked up): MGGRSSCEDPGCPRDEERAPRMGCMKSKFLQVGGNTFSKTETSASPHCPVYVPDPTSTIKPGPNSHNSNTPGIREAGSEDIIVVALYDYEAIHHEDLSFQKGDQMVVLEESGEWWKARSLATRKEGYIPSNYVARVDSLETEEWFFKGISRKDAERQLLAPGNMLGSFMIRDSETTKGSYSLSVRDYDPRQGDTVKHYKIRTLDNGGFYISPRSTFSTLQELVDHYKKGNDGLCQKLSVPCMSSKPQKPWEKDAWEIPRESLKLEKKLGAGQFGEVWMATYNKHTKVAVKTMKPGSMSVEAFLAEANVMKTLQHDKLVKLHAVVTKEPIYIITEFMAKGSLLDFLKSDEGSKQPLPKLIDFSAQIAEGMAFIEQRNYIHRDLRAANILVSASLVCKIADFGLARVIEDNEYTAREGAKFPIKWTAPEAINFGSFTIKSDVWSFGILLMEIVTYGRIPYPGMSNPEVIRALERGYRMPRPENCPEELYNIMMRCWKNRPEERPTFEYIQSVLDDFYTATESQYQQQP

| Structure (SMILES) | inhibition |
| --- | --- |
| O=C(N/N=C/c1c(O)n(Cc2ccccc2)c(=O)[nH]c1=O)c1ccccc1 | 1.83% |
| CCOC(=O)c1c(N)n(CCN2CCOCC2)c2nc3ccccc3nc12 | -2.81% |
| Cc1cc(/C=C2/C(=O)NC(=O)N(Cc3ccco3)C2=O)c(C)n1-c1ccc(C(=O)O)cc1 | 49.2% |
| CSc1nc2ccc(C)cc2c(=O)n1-c1cccnc1 | 4.59% |
| O=C1NC(=O)N(c2ccccc2)C(=O)/C1=C/c1ccc([N+](=O)[O-])s1 | 20.3% |
| CC1=C(C(=O)Nc2ccccc2)S(=O)(=O)CCO1 | 26.8% |
| Cc1cccc(N2C(=O)NC(=O)/C(=C\c3cnn(-c4ccccc4)c3)C2=O)c1 | 5.24% |
| COc1cc(Cn2c(N)c(C(=O)NCc3ccco3)c3nc4ccccc4nc32)cc(OC)c1OC | 66.7% (active) |
| Cc1cccc(NC(=O)OC2CN3CCC2CC3)c1 (stereo not given) | 13.5% |
| CNC(=O)O/N=C(\N)Cc1csc2ccccc12 | 13.9% |
| COc1cccc(N2C(=O)NC(=O)/C(=C\c3ccc([N+](=O)[O-])s3)C2=O)c1 | 92.8% (active) |
| CCOC(=O)c1c(N)n(Cc2ccccc2)c2nc3ccccc3nc12 | 9.2% |
| O=C(Cn1c(=O)n(CC2CS2)c2ccccc21)N1CCCCC1 (stereo not given) | -9.69% |
| O=C1NC(=O)N(Cc2ccco2)C(=O)/C1=C\c1cccn1CCOc1ccccc1 | 27.2% |
| O=C1NC(=O)N(Cc2ccco2)C(=O)/C1=C\c1ccc(-c2ccc(F)cc2)o1 | 59.4% (active) |
